From PubChem BioAssay (EPA / NIEHS) come the findings set out here.

Structures are written as SMILES. Inconclusive results are not listed. Active and inactive are the calls of the source. Rule for the calls: active = hit-call score of the fitted dose curve at least 0.9, where 1 is the maximum; inconclusive = response in the unintended direction; inactive = score below 0.9.

Sequence of human Serotonin, 5-Hydroxytryptamine Receptor 2A (5HT2A), HTR2A (gene 3356) (P28223 whole entry, looked up): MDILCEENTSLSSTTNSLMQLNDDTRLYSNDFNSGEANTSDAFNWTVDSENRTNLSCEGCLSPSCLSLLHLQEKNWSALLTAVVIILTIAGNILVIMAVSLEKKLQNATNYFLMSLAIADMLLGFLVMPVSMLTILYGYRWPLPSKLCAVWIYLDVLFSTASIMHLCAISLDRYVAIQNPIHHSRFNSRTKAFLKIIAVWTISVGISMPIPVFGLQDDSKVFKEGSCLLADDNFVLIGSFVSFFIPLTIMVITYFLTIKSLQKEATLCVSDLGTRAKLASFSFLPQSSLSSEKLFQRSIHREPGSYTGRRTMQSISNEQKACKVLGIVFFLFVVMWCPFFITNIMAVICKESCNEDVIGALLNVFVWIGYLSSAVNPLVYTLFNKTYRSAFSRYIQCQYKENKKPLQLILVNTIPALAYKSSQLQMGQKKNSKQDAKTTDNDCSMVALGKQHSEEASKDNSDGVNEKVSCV

The assay concerns the target human Serotonin, 5-Hydroxytryptamine Receptor 2A (5HT2A), HTR2A (gene 3356) (UniProt P28223). Briefly: NVS_GPCR_h5HT2A: NovaScreen (NVS) G Protein-Coupled Receptor Assay for human Serotonin, 5-Hydroxytryptamine Receptor 2A (5HT2A) (AID 2283249). The method, then: NVS_GPCR_h5HT2A is a biochemical, single-readout assay that uses extracted gene-proteins from Human cortex in a tissue-based cell-free assay. Measurements were taken 1.5 hours after chemical dosing in a 48-well plate.NVS_GPCR_h5HT2A is one of one assay component(s) measured or calculated from the NVS_GPCR_h5HT2A assay. It is designed to make measurements of radioligand binding, a form of binding reporter, as detected with scintillation counting signals by Filter-based radiodetection technology.Data from the assay component NVS_GPCR_h5HT2A was analyzed into 1 assay endpoint. This assay endpoint, NVS_GPCR_h5HT2A, was analyzed in the positive analysis fitting direction relative to DMSO as the negative control and baseline of activity. Using a type of binding reporter, loss-of-signal activity can be used to understand changes in the binding as they relate to the gene HTR2A. Furthermore, this assay endpoint can be referred to as a primary readout, because the performed assay has only produced 1 assay endpoint. To generalize the intended target to other relatable targets, this assay endpoint is annotated to the gpcr intended target family, where the subfamily is rhodopsin-like receptor.
Binding assays used specific radioligands (tritiated, iodinated) with non-radioactive competitive displacement ligands in agonist or antagonist protocols (as indicated) and various reference compounds and inhibitors to titrate specific binding to receptors and transporters. Most enzyme assays (CYPs, kinases, phosphatases, proteases, HDACs) used recombinant protein and specific substrates (fluorescence mostly, some colorimetric and radioactive) and inhibitors, followed by a biochemical separation of substrate and product. All assays for the biochemical HTS were initially run in duplicate at a single concentration (10 uM for CYP450 assays and 25 uM for all others). […] Each assay was run with positive and negative controls, and concurrent controls on every plate. The follow-up (secondary) screen tested active chemical-pairs in concentration series, as well as a few additional assays not tested in the primary screen, some selected negative inactives, and several cases re-run in the concentration series for confirmatory purposes.
`CC(C)(O)c1ccc(CNC(=O)c2cccnc2Oc2ccc(F)cc2)cc1`: the call was inactive.
Turning to `CN(C)C(=O)NC1(c2ccccc2)CCN(CCC[C@]2(c3ccc(Cl)c(Cl)c3)CCCN(C(=O)c3ccccc3)C2)CC1`, the outcome was inactive.
As for `CC(=O)O`, the call was inactive.
In the case of `C=CCc1ccc(OC)c(OC)c1`, the molecule was called inactive.
Consider `CCC(C)N(C)C(=O)c1cc2ccccc2c(-c2ccccc2Cl)n1` (stereo not given), for which the result was inactive.
Take `CN(C)C(=O)NC1(c2ccccc2)CCN(CC[C@@]2(c3ccc(F)c(F)c3)CN(C(=O)c3ccccc3)CCO2)CC1`: the AC50 is 13.1 µM (active).
Regarding `Cc1occc(=O)c1O`, the outcome was inactive.
In the case of `CSc1ccc(Oc2ccc(S(N)(=O)=O)cc2CN(C)C)cc1C`, the AC50 was 13.4 µM (active).
With `O=C(N[C@@H](c1ccccc1)[C@@H]1CCCCN1)c1cccc(C(F)(F)F)c1Cl`, the concentration at half-maximal activity (AC50) was 25 µM (active).
As for `CC(N)=O`, the molecule was called inactive.
